Assay [1] deals with Progesterone receptor (Homo sapiens) (UniProt P06401). Nature of the assay: qHTS assay to identify small molecule agonists of the progesterone receptor (PR) signaling pathway (AID 1346784; calls by dose curve; further: nearly all actives have a fitted effect of over 30% in size). An outline of the steps:
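Reporter assay, GripTite PR-UAS-bla HEK 293T cells: 16 hr exposure to DMSO-dissolved compounds at 37C, 5% CO2, in steroid-depleted (2% charcoal-stripped FBS) medium; beta-lactamase measured by FRET fluorescence.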
On the technique in general: Quantitative high-throughput screening tests each substance at several concentrations.

The target is the same in assay [2]. In words: qHTS assay to identify small molecule antagonists of the progesterone receptor (PR) signaling pathway (AID 1346795; active means well fitted inhibition curve with a large enough effect in the signal ratio in the repeat runs, not every such curve was filed as active; the % refers to the signal ratio; further: potency means the concentration at half of the fitted maximal effect). An outline of the steps: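 Stimulus R5020 at 1 nM final; cells HEK293T PR-UAS-bla; medium with 2% charcoal-stripped FBS; compound exposure 16 hr at 37C, 5% CO2; detection by FRET beta-lactamase substrate, 2 hr, room temperature.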
The nature of assay [3]: qHTS assay to identify small molecule antagonists of the progesterone receptor (PR) signaling pathway - cell viability counter screen (AID 1346798). Further: series mostly up to about 92 µM; nearly all actives have a fitted effect of over 50% in size. An outline of the steps:
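In the same plates used for the beta-lactamase readout, cell viability of compound- and R5020-treated PR-UAS-bla HEK293T cells (16 hr, 37C) was assessed by CellTiter-Glo luminescence.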

The nature of assay [4]: qHTS assay to identify small molecule agonists of the progesterone receptor (PR) signaling pathway - cell viability counter screen (AID 1346799; calls by dose curve; further: nearly all actives have a fitted effect of over 45% in size). An outline of the steps:
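Multiplexed viability read: CellTiter-Glo luminescence, 30 min RT, following LiveBLAzer FRET measurement on PR-UAS-bla HEK293T cells exposed to compounds 16 hr.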

The nature of assay [5]: qHTS assay to identify small molecule antagonists of the TGF-beta/Smad signaling pathway - cell viability counter screen (AID 1346824). Further: nearly all actives have a fitted effect of over 50% in size. Put shortly: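 SBE-bla HEK 293T cells, incubated overnight, then compound plus 0.25 ng/mL TGF-beta1 (stock added) for 5 hr at 37 C. Viability was read in the same wells by CellTiter-Glo luminescence after 30 min at room temperature.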
The nature of assay [6]: qHTS assay to identify small molecule agonists of the TGF-beta/Smad signaling pathway - cell viability counter screen (AID 1346829). Further: top concentration of the series differs between compounds; nearly all actives have a fitted effect of over 45% in size. Put shortly: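 Here the cytotoxicity of library compounds is measured in SBE-bla HEK 293T cells treated for 5 hr, using CellTiter-Glo added to wells already read for the beta-lactamase reporter.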
Assay [7] is described as follows: qHTS assay to identify small molecule agonists of the TGF-beta/Smad signaling pathway (AID 1346859; active means well fitted activation curve with a large enough effect in the signal ratio in the repeat runs, not every such curve was filed as active; the % refers to the signal ratio; further: series mostly up to about 77 µM). Put shortly:
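Screening used HEK 293T SBE-bla cells at 4,000/well. Test agents: 5 hr, 37 C. Detection: FRET substrate, 2 hr RT, then excitation 405 nm with emissions at 460 and 530 nm.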

For assay [8], the target named is Thyrotropin-releasing hormone receptor (Homo sapiens) (UniProt P34981). In words: qHTS assay to identify small molecule agonists of the thyrotropin-releasing hormone receptor (TRHR) signaling pathway (AID 1346891; calls by dose curve; further: potency means the concentration at half of the fitted maximal effect; on activation: series mostly up to about 58 µM). Put shortly:
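Readout was intracellular calcium fluorescence in TRHR-Hek293 cells. Cells were incubated 18 h, dye-loaded 2 h at 37 °C, and treated with compound in agonist mode.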

The nature of assay [9]: Human pregnane X receptor (PXR) small molecule agonists, qHTS cell viability counter screen (AID 1346977). Further: nearly all actives have a fitted effect of over 50% in size. Put shortly: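 In each well, the PXR reporter HepG2 line was checked for viability: CellTiter-Fluor reagent added 23hr post-dosing, fluorescence read after 1hr incubation at 37C.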
Assay [10] can be described thus: Caspase-3/7 induction in HepG2 cells by small molecules, qHTS assay (AID 1346978). Further: nearly all actives have a fitted effect of over 15% in size. An outline of the steps:
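Wild-type HepG2 cells, 2,000/well, settled 5 hr at 37 C and 5% CO2, then compound-treated for 17 hr; caspase-3/7 activity read by luminescent Caspase-Glo 3/7 after 30 min at room temperature.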

Assay [11] in a line: Caspase-3/7 induction in CHO-K1 cells by small molecules, qHTS cell viability counter screen (AID 1346979). Further: nearly all actives have a fitted effect of over 35% in size. Further: potency means the concentration at half of the fitted maximal effect. Put shortly:
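Following a 5hr settling period, CHO-K1 cells at 1,500 per well received DMSO-dissolved compounds. Cell viability was quantified 16hr later by CellTiter-Fluor fluorescence, measured after 1hr with reagent at 37C.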

The nature of assay [12]: Caspase-3/7 induction in HepG2 cells by small molecules, qHTS cell viability counter screen (AID 1346981). Further: nearly all actives have a fitted effect of over 30% in size. Further: potency means the concentration at half of the fitted maximal effect. Put shortly: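 Wild-type HepG2 cells (2,000/well) were allowed to settle for 5 hr at 37 C, 5% CO2, then dosed with compounds in DMSO by pin transfer. After 16 hr at 37 C, CellTiter-Fluor was added and fluorescence read 1 hr later.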
Assay [13] deals with Cytochrome P450 2D6 (Homo sapiens) (UniProt P10635). Nature of the assay: Cytochrome P450 Family 2 Subfamily D Member 6 (CYP2D6) small molecule antagonists: luciferase reporter qHTS assay (AID 1671196). Further: nearly all actives have a fitted effect of over 50% in size. Further: potency means the concentration at half of the fitted maximal effect. Put shortly:
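CYP2D6 enzyme–substrate mix was held with compound for 10 min at room temperature, then NADPH regeneration solution was added and the reaction ran 1 h at room temperature. Luciferin product was detected by luminescence after 20 min with detection reagent.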
Background: Reporter assays use an easily measured gene product as a stand-in for the process of interest.

The target of assay [14] is Cytochrome P450 2C19 (Homo sapiens) (UniProt P33261). Nature of the assay: Cytochrome P450 Family 2 Subfamily C Member 19 (CYP2C19) small molecule antagonists: luciferase reporter qHTS assay (AID 1671197). Further: nearly all actives have a fitted effect of over 65% in size. Further: potency means the concentration at half of the fitted maximal effect. Put shortly: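 Light output is proportional to CYP2C19 activity: proluciferin substrate is converted to luciferin, then detected by a luciferin detection reagent that also stops the 1 h, 37C NADPH-driven reaction. Ketoconazole serves as positive control.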
Chain of Cytochrome P450 2C19 (Homo sapiens) (P33261 whole entry, looked up): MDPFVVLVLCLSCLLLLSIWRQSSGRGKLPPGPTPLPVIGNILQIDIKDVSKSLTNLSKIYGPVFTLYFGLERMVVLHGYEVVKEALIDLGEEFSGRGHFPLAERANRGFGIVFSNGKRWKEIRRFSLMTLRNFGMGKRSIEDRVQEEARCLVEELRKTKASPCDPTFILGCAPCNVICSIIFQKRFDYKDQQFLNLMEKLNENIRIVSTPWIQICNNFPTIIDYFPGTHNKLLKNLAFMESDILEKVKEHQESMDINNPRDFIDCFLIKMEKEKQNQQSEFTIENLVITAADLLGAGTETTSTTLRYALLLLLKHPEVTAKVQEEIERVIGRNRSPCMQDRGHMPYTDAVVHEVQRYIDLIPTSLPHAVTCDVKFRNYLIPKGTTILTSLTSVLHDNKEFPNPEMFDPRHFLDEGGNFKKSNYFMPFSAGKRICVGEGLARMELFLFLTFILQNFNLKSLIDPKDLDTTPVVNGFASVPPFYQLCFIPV

Assay [15] can be described thus: Caspase-3/7 induction in CHO-K1 cells by small molecules, qHTS assay (AID 1346980). Further: nearly all actives have a fitted effect of over 15% in size. An outline of the steps: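 Wild-type CHO-K1 cells exposed to compounds for 17hr at 37 C, 5% CO2. Caspase-3/7 activity then measured by Caspase-Glo 3/7 luminescence after 30min at room temperature.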
Assay [16] deals with Nuclear receptor subfamily 1 group I member 2 (Homo sapiens) (UniProt O75469). In words: Human pregnane X receptor (PXR) small molecule agonists, qHTS assay (AID 1346982). Further: nearly all actives have a fitted effect of over 35% in size. Further: potency means the concentration at half of the fitted maximal effect. Put shortly:
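PXR-Luc HepG2 cells (CYP3A4 promoter-driven luciferase) were seeded in medium with 5% charcoal-stripped FBS, left 5 hr at 37 C, then exposed to compounds in DMSO for 24 hr. Luminescence was read after ONE-Glo addition.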

The target in assay [17] is Cytochrome P450 2C9 (Homo sapiens) (UniProt P11712). Nature of the assay: Cytochrome P450 Family 2 Subfamily C Member 9 (CYP2C9) small molecule antagonists: luciferase reporter qHTS assay (AID 1671198). Further: nearly all actives have a fitted effect of over 50% in size. Further: potency means the concentration at half of the fitted maximal effect. Put shortly:
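P450-Glo proluciferin substrate with CYP2C9 enzyme; 10 min RT preincubation, then NADPH regeneration 1 h at 37C; luciferin detection reagent 20 min RT, luminescence in relative luminescence units.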

Assay [18] addresses Thyrotropin-releasing hormone receptor (Homo sapiens) (UniProt P34981). Nature of the assay: qHTS assay to identify small molecule antagonists of the thyrotropin-releasing hormone receptor (TRHR) signaling pathway (AID 1346877; active means well fitted inhibition curve with a large enough effect in the repeat runs, not every such curve was filed as active; further: potency means the concentration at half of the fitted maximal effect). Put shortly: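 TRHR-expressing HEK293 cells were seeded, cultured 18 h at 37 °C, then loaded with calcium dye for 2 h. Compounds were pre-incubated 5 min at room temperature before 1 nM TRH (final) was added, and kinetic fluorescence was recorded for 3 min.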

Assay [19] has as its target Nuclear receptor subfamily 1 group I member 2 (Homo sapiens) (UniProt O75469). Nature of the assay: Human pregnane X receptor (PXR) activation by small molecules, qHTS assay (AID 1346985). Further: nearly all actives have a fitted effect of over 40% in size. Put shortly: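 DPX-2 cells (HepG2 co-transfected with a PXR response element and a CYP3A4-promoter luciferase construct) were seeded at 2,000 per well, rested 5 hr at 37C, then exposed to DMSO-dissolved compounds for 24 hr. Activation was read as luciferase luminescence.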

Several values for one entry are separate records, joined by “and”; a condition that tells them apart may be missing. Equal entries are not always repeated. Inconclusive results are not listed. More than one record can exist for a structure, and the calls need not agree. Activity calls are given as the source filed them. Unless noted, the call rests on the fitted dose curve; in most records, active means well fitted curve in the direction sought with a large enough effect in the repeat runs; inconclusive means weak or mixed curves; inactive means no such curve, though single readings can be large; an effect the other way counts as inactive or inconclusive.

Chain of Thyrotropin-releasing hormone receptor (Homo sapiens) (P34981 whole entry, looked up): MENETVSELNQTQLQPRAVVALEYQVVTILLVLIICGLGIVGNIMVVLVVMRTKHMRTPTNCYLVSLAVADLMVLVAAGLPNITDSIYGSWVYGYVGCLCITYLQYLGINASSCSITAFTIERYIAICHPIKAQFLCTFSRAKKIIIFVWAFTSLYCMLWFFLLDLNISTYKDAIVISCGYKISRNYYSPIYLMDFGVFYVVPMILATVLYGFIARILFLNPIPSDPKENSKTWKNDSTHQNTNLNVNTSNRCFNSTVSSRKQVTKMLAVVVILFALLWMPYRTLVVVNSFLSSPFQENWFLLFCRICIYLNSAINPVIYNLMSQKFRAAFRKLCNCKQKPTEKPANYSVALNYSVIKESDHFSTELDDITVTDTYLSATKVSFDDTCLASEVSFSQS
Chain of Cytochrome P450 2D6 (Homo sapiens) (P10635 whole entry, looked up): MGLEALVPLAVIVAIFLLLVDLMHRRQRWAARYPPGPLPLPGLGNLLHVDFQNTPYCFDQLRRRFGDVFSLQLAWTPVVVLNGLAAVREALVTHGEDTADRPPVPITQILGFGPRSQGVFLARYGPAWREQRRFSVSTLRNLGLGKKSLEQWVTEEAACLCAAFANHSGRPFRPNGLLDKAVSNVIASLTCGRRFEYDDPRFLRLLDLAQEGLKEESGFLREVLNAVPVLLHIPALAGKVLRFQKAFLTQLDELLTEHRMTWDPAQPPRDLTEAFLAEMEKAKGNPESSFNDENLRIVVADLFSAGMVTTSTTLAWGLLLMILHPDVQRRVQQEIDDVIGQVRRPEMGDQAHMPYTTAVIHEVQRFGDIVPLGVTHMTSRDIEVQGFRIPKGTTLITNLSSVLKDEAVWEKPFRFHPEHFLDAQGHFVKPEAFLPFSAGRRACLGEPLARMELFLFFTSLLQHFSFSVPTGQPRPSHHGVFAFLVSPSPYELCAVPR
Chain of Cytochrome P450 2C9 (Homo sapiens) (P11712 whole entry, looked up): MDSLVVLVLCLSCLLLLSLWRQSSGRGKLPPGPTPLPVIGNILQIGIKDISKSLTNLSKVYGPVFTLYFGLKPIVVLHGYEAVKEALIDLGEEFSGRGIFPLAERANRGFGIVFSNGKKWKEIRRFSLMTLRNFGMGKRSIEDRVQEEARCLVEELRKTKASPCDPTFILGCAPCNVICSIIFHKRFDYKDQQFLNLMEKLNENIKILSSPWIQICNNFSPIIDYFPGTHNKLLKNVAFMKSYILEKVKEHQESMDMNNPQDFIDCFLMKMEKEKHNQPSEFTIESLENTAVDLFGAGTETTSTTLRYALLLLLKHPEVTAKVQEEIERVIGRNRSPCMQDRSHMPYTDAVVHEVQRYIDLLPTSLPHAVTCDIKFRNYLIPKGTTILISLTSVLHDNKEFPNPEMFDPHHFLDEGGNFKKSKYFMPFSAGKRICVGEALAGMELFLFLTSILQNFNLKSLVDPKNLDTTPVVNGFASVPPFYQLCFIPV
Chain of Progesterone receptor (Homo sapiens) (P06401 whole entry, looked up): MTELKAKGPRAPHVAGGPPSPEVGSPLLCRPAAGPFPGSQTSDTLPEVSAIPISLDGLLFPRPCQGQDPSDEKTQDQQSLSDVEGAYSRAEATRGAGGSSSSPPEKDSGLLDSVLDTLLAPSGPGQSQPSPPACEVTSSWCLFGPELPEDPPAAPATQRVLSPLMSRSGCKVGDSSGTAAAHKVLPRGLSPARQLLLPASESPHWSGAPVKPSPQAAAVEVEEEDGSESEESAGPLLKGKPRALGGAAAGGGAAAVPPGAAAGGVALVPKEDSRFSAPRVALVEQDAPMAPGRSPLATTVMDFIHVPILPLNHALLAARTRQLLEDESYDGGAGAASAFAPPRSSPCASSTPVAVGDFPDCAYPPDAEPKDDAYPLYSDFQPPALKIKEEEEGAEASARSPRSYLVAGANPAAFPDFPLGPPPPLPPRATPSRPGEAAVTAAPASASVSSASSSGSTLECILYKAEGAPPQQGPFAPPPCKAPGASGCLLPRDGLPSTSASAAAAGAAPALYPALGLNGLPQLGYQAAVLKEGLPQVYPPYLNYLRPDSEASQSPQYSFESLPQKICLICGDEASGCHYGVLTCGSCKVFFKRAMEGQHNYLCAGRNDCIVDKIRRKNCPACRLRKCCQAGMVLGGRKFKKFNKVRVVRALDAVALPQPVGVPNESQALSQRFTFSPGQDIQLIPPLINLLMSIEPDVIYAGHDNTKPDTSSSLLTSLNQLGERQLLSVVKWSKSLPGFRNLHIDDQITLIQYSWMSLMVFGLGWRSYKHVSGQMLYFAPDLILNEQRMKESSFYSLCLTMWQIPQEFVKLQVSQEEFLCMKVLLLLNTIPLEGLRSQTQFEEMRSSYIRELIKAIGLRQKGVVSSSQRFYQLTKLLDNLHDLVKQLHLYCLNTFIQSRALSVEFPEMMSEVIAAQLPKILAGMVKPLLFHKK
Chain of Nuclear receptor subfamily 1 group I member 2 (Homo sapiens) (O75469 whole entry, looked up): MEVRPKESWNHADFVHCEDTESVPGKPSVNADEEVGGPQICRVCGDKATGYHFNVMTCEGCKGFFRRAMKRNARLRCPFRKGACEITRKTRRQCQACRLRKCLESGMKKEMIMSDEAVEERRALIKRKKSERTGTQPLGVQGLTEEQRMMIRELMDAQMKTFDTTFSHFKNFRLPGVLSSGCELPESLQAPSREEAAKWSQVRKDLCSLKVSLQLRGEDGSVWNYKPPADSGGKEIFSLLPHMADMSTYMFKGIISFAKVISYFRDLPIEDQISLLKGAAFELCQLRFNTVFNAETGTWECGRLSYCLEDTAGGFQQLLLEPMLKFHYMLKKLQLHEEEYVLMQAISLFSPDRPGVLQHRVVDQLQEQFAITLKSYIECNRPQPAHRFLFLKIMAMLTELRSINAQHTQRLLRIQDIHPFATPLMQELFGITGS

Turning to `CC(C)=CCO`, the Potency result in assay [1], in assay [2], in assay [3], in assay [4], in assay [5] and in [6] was “inactive” each time. For the same molecule, the Potency result in [8], in [9], in assay [10], in assay [11], in assay [12] and in assay [13] was “inactive” each time. Moreover, the Potency entry in assay [14] was “inactive”. Further, the result in assay [7] was inactive.

As to `Cc1ccc(C(C)(C)C)c(O)c1`, the Potency entry in assay [1], in assay [2], in assay [3], in assay [4], in assay [5] and in [6] was “inactive” each time. Also, the Potency entry in [8], in [9], in assay [15], in assay [12], in assay [16] and in [13] was “inactive” throughout. Besides, the molecule was classed as inactive in assay [7]. Moreover, the Potency in assay [11] is 66.4 µM (active); in assay [14] it was 30.7 µM (active) and 39.9 µM (active); in [17], 34.4 µM (active) and 71 µM (active).

Consider `Nc1ccc(N)c(Cl)c1`, for which the Potency result in assay [1], in assay [3], in [4], in assay [5], in [6] and in [10] was “inactive” each time. Besides, the Potency is 27.3 µM (active) in assay [2]; “inactive and 30.2 µM (active)” in [18]; “inactive and 4.9 µM (active)” in [8]; 61 µM (active) and 54.5 µM (active) in assay [11]; 68.5 µM (active) in assay [12]; 21.6 µM (active) and 48.6 µM (active) in [16]. In addition, the Potency was 12.6 µM (active) and 22.4 µM (active) in assay [13]; 3.17 µM (active) and 5.03 µM (active) in [14]; 8.92 µM (active) and 8.94 µM (active) in assay [17]. In [7], the molecule was classed as inactive.

Regarding `COC(=O)C(C)Oc1ccc(Oc2ncc(C(F)(F)F)cc2Cl)cc1` (centres undefined), the Potency entry in assay [1], in assay [2], in [3], in assay [4], in assay [5] and in assay [6] was “inactive” throughout. Besides, the Potency entry in assay [18], in assay [8], in assay [9], in [10], in [11] and in [12] was “inactive” each time. Further, the Potency result in assay [17] was “inactive”. For the same molecule, the molecule was called inactive in assay [7]. Besides, the Potency in [14] was 40.4 µM (active) and 39.9 µM (active).

On to `IC(I)I`, for which the Potency result in assay [1], in assay [2], in [3], in assay [4], in assay [5] and in assay [6] was “inactive” in each case. The Potency entry in assay [8], in assay [9], in [11], in assay [15], in [12] and in assay [16] was “inactive” each time. Further, the Potency entry in [19] is “inactive”. In addition, in [7], the molecule was called inactive. Also, the Potency in assay [14] was 39.9 µM (active) and 89.4 µM (active); in [17], 35.5 µM (active) and 63.3 µM (active).

Take `C=CC(C)(O)CCC=C(C)C` (centres undefined): the Potency result in assay [1], in assay [2], in [3], in assay [4], in assay [5] and in assay [6] was “inactive” in each case. Besides, the Potency result in assay [8], in assay [9], in assay [11], in [15], in [12] and in assay [16] was “inactive” each time. The Potency result in [13] and in assay [14] was “inactive” each time. In addition, the molecule was classed as inactive in assay [7].

With `CC1=CC(C)(C)Nc2ccccc21`, the Potency result in assay [1], in assay [2], in [3], in assay [4], in assay [5] and in assay [6] was “inactive” in each case. The Potency result in assay [8], in [9], in [10], in assay [11], in [15] and in assay [12] was “inactive” throughout. The Potency entry in assay [13] was “inactive”. Moreover, in assay [7], the outcome was inactive. The Potency in [16] is 8.41 µM (active); in assay [14], 75.6 µM (active); in [17], 12.3 µM (active).
